In PubChem BioAssay (EPA / NIEHS) one finds outcome and AC50 data, which are given here for 39 compounds.

Records with an inconclusive call do not appear. More than one record can exist for a structure, and the calls need not agree. Calls of active or inactive are those of the source. The calls were made as follows: active = hit-call score of the fitted dose curve at least 0.9, where 1 is the maximum; inconclusive = response in the unintended direction; inactive = score below 0.9. Peptide text beside a SMILES is read from it.

A short description of this assay: ATG_XTT_Cytotoxicity: Cytotoxicity Assessment in the Attagene TRANS-FACTORIAL HepG2 Assay (AID 2283584).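 As to AC50: cells exposed to compound for 24 h before reading; active means loss of viability signal versus DMSO baseline.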 The protocol: ATG_XTT_Cytotoxicity is a cell-based, single-readout assay that uses HepG2, a human liver cell line, with measurements taken at 24 hours after chemical dosing in a 24-well plate.ATG_XTT_Cytotoxicity is one of one assay component(s) measured or calculated from the ATG_XTT_Cytotoxicity assay. It is designed to make measurements of cell number, a form of viability reporter, as detected with […] signals by XTT cytotoxicity assay technology.Data from the assay component ATG_XTT_Cytotoxicity was analyzed into 1 assay endpoint. This assay endpoint, ATG_XTT_Cytotoxicity, was analyzed in the positive analysis fitting direction relative to DMSO as the negative control and baseline of activity. Using a type of viability reporter, loss-of-signal activity can be used to understand changes in the viability. Furthermore, this assay endpoint can be referred to as a primary readout, because the performed assay has only produced 1 assay endpoint. To generalize the intended target to other relatable targets, this assay endpoint is annotated to the cell cycle intended target family, where the subfamily is cytotoxicity.
Human liver HepG2 cells are transiently transfected with multiple reporter transcription units (MRTUs) in 6-well plates using FuGene 6 reagent (Roche; 3 ml FuGene/1 mg DNA). The MRTU constructs are regulated by a cis-regulating element (promoter). […] A major difference between the CIS and TRANS system is that in CIS activities of endogenous TFs are measured, whereas the TRANS assay evaluates changes in activities of exogenous, chimeric NR-Gal4 proteins. […] At the end of 24 hour incubation, total RNA was isolated using TriZol reagent (Invitrogen). The isolated RNA is then reverse-transcribed using oligo(dT) primer and Mo-MLV reverse transcriptase (Invitrogen) with DNAse I (Ambion) treatment for 30 min. The one-tenth of the produced cDNA was amplified by PCR using Taq DNA polymerase (Invitrogen) and two reporter sequence-specific primers. The PCR products were fluorescently labeled by primer extension with 6-arboxyfluorescein (6-FAM) 5'-labeled reporter sequence-specific primer (2 min at 95 C, 20 s at 68 C and 10 min at 72 C) and these products were digested with 5U of HpaI (New England Biolabs) for 2h at 37 C. The fragments were purified using Qiaquick PCR columns (Qiagen), analyzed on an ABI 3130xL genetic analyzer (Applied Biosystems) with peak positions identified by using a set of X-rhodamine (ROX)-labeled MapMarker1000 molecular weight standards (BioVentures). The raw capillary electrophoresis data was processed using Attagraph software (Attagene).
Regarding `c1ccc(-c2nc3ccccc3[nH]2)cc1`, the compound was called inactive.
Turning to `Clc1cc(Cl)c(Cl)c(Cl)c1Cl`, the compound was called inactive.
For the compound `CCCCCCCCCCCCc1ccc(O)cc1`, the AC50 (in general, the concentration at which the activity in the assay is half-maximal) was 50.4 µM (active) and the result was inactive.
Consider `Cc1cc(=O)[nH]c(=O)[nH]1`, for which the call was inactive.
On the same count and under the same terms, the entry for `CCCc1ccc(O)c(OC)c1` is “inactive”; for `CCCC(C)C(=O)OCC` (stereo not given) it is “inactive”.
On to `O=C(Nc1ccccc1)c1cc(Cl)ccc1O`, for which the call was inactive.
Same read-out and setting: the entry for `CC(C)=NNC(N)=S` is “inactive”; for `Cn1cccc1` it is “inactive”; for `CCCCCCO` it is “inactive”.
The same measure, in the same setting: the entry for `Nc1ccnc(=O)[nH]1` is “inactive”; for `Cc1ccc2c(c1)CCCN2` it is “inactive”; for `CCCCCCCCCCCC(C)=O` it is “inactive”.
The same measure, in the same setting: the entry for `[Cl][Sc]([Cl])[Cl]` is “inactive”; for `Cc1c(Cl)cccc1Cl` it is “inactive”.
As to `CC1CC(=O)CC(C)(C)C1` (stereo not given), the outcome was inactive.
For `CCCCC(C=O)CC` (stereo not given), the compound was called inactive.
For `C=CCCCCCCCCOC(C)=O`, the result was inactive.
Consider `[Cl][Eu]([Cl])[Cl]`, for which the outcome was inactive.
The same measure, in the same setting: the entry for `C=CCNCC=C` is “inactive”; for `CN(C)Cc1cc(CN(C)C)c(O)c(CN(C)C)c1` it is “inactive”; for `C=C(C)OC(C)=O` it is “inactive”.
Regarding `CC1CCC(=O)C1=O` (stereo not given), the outcome was inactive.
Take `CCCCCCCOC(=O)c1ccc(O)cc1`: the outcome was inactive.
Still for that read-out and setting: the entry for `CCc1cccc(CC)c1` is “inactive”; for `O=C(C=Cc1ccccc1)OCCc1ccccc1` it is “inactive”.
With `CC(c1cc(C(C)(C)C)cc(C(C)(C)C)c1O)c1cc(C(C)(C)C)cc(C(C)(C)C)c1O`, the call was inactive.
Still for that read-out and setting: then `CCCCC(CC)COS(=O)(=O)O` (stereo not given), with “inactive”.
Same read-out and setting: the entry for `O=C1CCCCC1C1CCCCC1` (stereo not given) is “inactive”; for `N#Cc1ccc(C(c2ccc(C#N)cc2)n2cncn2)cc1` it is “inactive”; for `CCc1occc(=O)c1O` it is “inactive”.
Same read-out and setting: then `COc1cc(C)ccc1O`, with “inactive”.
For the compound `O=C1c2ccccc2C(=O)c2cc(S(=O)(=O)O)ccc21`, the call was inactive.
Take `CC(C)=CCCC(C)=CC#N`: the compound was classed as inactive.
The same measure, in the same setting: then `Nc1ccc(C(=O)OCCCOC(=O)c2ccc(N)cc2)cc1`, with “inactive”; and `CC/C=C\C/C=C\C/C=C\CCCCCCCC(=O)OC`, with “inactive”; and `CC1=NN(c2ccc(S(=O)(=O)O)cc2)C(=O)C1N=Nc1ccccc1` (stereo not given), with “inactive”.
Same read-out and setting: the entry for `COC(=O)[C@H](Cc1ccccc1)NC(=O)[C@@H](N)CC(=O)O` (H-Asp-Phe-OMe) is “inactive”; for `COC(=O)C=Cc1ccccc1` it is “inactive”.
